Data taken from publication PMC8384837, “Expanding the binding specificity for RNA recognition by a PUF domain”.

Tests used:
Assay in all cases: yeast three-hybrid, YBZ-1, SC-Leu-His + 0.5 mM 3-AT, 4 days
Details in all cases: tags: N-Gal4 AD-HA kept; label: inside an RPR1-promoter hybrid RNA with tandem MS2 sites; ssRNA
PUM1 PUF domain R4-PHS = PUM1 PUF domain R4-PHS (Homo sapiens, UniProt Q14671 828-1176, N971P;Q975S)
In short: (§1)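 A centromeric plasmid in strain YBZ-1 co-expressed Pumilio-1 PUF domain libraries, randomized at the three base-contacting residues of each repeat, with matching RNA elements; the strain carries a LexA–MS2 coat fusion and a HIS3 reporter. After four days on SC-Leu (input) or SC-Leu-His + 0.5 mM 3-AT (selection), the repeat regions were PCR-amplified and Illumina-sequenced. The interaction score is the log change in variant frequency from input to selection, using log2 and a pseudocount of 1 where absent.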

PUM1 PUF domain R2-RRH = PUM1 PUF domain R2-RRH (Homo sapiens, UniProt Q14671 828-1176, N899R;Y900R;Q903H)
In short: as §1

PUM1 PUF domain R2-LWA = PUM1 PUF domain R2-LWA (Homo sapiens, UniProt Q14671 828-1176, N899L;Y900W;Q903A)
In short: as §1

PUM1 PUF domain R3-ARS = PUM1 PUF domain R3-ARS (Homo sapiens, UniProt Q14671 828-1176, C935A;Q939S)
In short: as §1

PUM1 PUF domain R4-API = PUM1 PUF domain R4-API (Homo sapiens, UniProt Q14671 828-1176, N971A;H972P;Q975I)
In short: as §1

PUM1 PUF domain R4-DRG = PUM1 PUF domain R4-DRG (Homo sapiens, UniProt Q14671 828-1176, N971D;H972R;Q975G)
In short: as §1

PUM1 PUF domain R5-GTQ = PUM1 PUF domain R5-GTQ (Homo sapiens, UniProt Q14671 828-1176, C1007G;R1008T)
In short: as §1

PUM1 PUF domain R8-QWC = PUM1 PUF domain R8-QWC (Homo sapiens, UniProt Q14671 828-1176, N1122Q;Y1123W;Q1126C)
In short: as §1

PUM1 PUF domain R8-MFR = PUM1 PUF domain R8-MFR (Homo sapiens, UniProt Q14671 828-1176, N1122M;Y1123F;Q1126R)
In short: as §1

PUM1 PUF domain R5-KGE = PUM1 PUF domain R5-KGE (Homo sapiens, UniProt Q14671 828-1176, C1007K;R1008G;Q1011E)
In short: as §1

PUM1 PUF domain R4-THL = PUM1 PUF domain R4-THL (Homo sapiens, UniProt Q14671 828-1176, N971T;Q975L)
In short: as §1

PUM1 PUF domain R5-RYA = PUM1 PUF domain R5-RYA (Homo sapiens, UniProt Q14671 828-1176, C1007R;R1008Y;Q1011A)
In short: as §1

PUM1 PUF domain R3-PWN = PUM1 PUF domain R3-PWN (Homo sapiens, UniProt Q14671 828-1176, C935P;R936W;Q939N)
In short: as §1

PUM1 PUF domain R3-RAF = PUM1 PUF domain R3-RAF (Homo sapiens, UniProt Q14671 828-1176, C935R;R936A;Q939F)
In short: as §1

PUM1 PUF domain R7-KRC = PUM1 PUF domain R7-KRC (Homo sapiens, UniProt Q14671 828-1176, S1079K;N1080R;E1083C)
In short: as §1

PUM1 PUF domain R7-RSV = PUM1 PUF domain R7-RSV (Homo sapiens, UniProt Q14671 828-1176, S1079R;N1080S;E1083V)
In short: as §1

PUM1 PUF domain R6-IFM = target: T1, PUM1 PUF domain R6-IFM (Homo sapiens, UniProt Q14671 828-1176, N1043I;Y1044F;Q1047M)
T1 sequence: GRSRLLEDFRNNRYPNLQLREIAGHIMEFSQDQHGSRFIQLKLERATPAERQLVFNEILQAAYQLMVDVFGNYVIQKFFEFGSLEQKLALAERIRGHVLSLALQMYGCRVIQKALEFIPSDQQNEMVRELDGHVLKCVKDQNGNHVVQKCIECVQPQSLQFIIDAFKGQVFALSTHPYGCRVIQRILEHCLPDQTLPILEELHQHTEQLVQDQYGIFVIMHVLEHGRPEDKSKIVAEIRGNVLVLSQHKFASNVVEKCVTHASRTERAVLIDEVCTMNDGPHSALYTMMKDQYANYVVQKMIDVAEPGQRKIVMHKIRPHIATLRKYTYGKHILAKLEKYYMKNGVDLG
In short: as §1

PUM1 PUF domain R7-LNG = PUM1 PUF domain R7-LNG (Homo sapiens, UniProt Q14671 828-1176, S1079L;E1083G)
In short: as §1

PUM1 PUF domain R1-RGV = PUM1 PUF domain R1-RGV (Homo sapiens, UniProt Q14671 828-1176, S863R;R864G;Q867V)
In short: as §1

PUM1 PUF domain R1-HWR = PUM1 PUF domain R1-HWR (Homo sapiens, UniProt Q14671 828-1176, S863H;R864W;Q867R)
In short: as §1

Sequence: GGCUAGAACUAGUGGAUCCCCCGGCGCCCGGCGGCUCGAGCCCGGGUAAGUGUAUAUAGUCUGCAUGCCGCCGGGCGCCAUGCCUGCAGGUCGACUCUAGAAAACAUG
- binding signal (PUM1 PUF domain R4-PHS): 7.03 log2 enrichment (interaction score)

Sequence: GGCUAGAACUAGUGGAUCCCCCGGCGCCCGGCGGCUCGAGCCCGGGUAAGUGUAAAAAGUCUGCAUGCCGCCGGGCGCCAUGCCUGCAGGUCGACUCUAGAAAACAUG
- binding signal (PUM1 PUF domain R2-RRH): 0.36 log2 enrichment (interaction score)
- binding signal (PUM1 PUF domain R2-LWA): 6.09 log2 enrichment (interaction score)

Sequence: GGCUAGAACUAGUGGAUCCCCCGGCGCCCGGCGGCUCGAGCCCGGGUAAGUGUAAGUAGUCUGCAUGCCGCCGGGCGCCAUGCCUGCAGGUCGACUCUAGAAAACAUG
- binding signal (PUM1 PUF domain R3-ARS): 0.93 log2 enrichment (interaction score)

Sequence: GGCUAGAACUAGUGGAUCCCCCGGCGCCCGGCGGCUCGAGCCCGGGUAAGUGUAAAUAGUCUGCAUGCCGCCGGGCGCCAUGCCUGCAGGUCGACUCUAGAAAACAUG
- binding signal (PUM1 PUF domain R4-PHS): 5.43 log2 enrichment (interaction score)
- binding signal (PUM1 PUF domain R4-API): 3.05 log2 enrichment (interaction score)
- binding signal (PUM1 PUF domain R3-ARS): 4.04 log2 enrichment (interaction score)
- binding signal (PUM1 PUF domain R4-DRG): 2.71 log2 enrichment (interaction score)
- binding signal (PUM1 PUF domain R5-GTQ): 2.12 log2 enrichment (interaction score)
- binding signal (PUM1 PUF domain R8-QWC): 3 log2 enrichment (interaction score)
- binding signal (PUM1 PUF domain R2-LWA): 1.62 log2 enrichment (interaction score)
- binding signal (PUM1 PUF domain R8-MFR): 3.78 log2 enrichment (interaction score)
- binding signal (PUM1 PUF domain R5-KGE): 2.24 log2 enrichment (interaction score)
- binding signal (PUM1 PUF domain R4-THL): 4.66 log2 enrichment (interaction score)
- binding signal (PUM1 PUF domain R5-RYA): 1.12 log2 enrichment (interaction score)
- binding signal (PUM1 PUF domain R3-PWN): 2.55 log2 enrichment (interaction score)

Sequence: GGCUAGAACUAGUGGAUCCCCCGGCGCCCGGCGGCUCGAGCCCGGGUAAGUGUAAUUAGUCUGCAUGCCGCCGGGCGCCAUGCCUGCAGGUCGACUCUAGAAAACAUG
- binding signal (PUM1 PUF domain R3-ARS): 1.78 log2 enrichment (interaction score)
- binding signal (PUM1 PUF domain R3-RAF): 3.3 log2 enrichment (interaction score)

Sequence: GGCUAGAACUAGUGGAUCCCCCGGCGCCCGGCGGCUCGAGCCCGGGUAAGUGUAAAGAGUCUGCAUGCCGCCGGGCGCCAUGCCUGCAGGUCGACUCUAGAAAACAUG
- binding signal (PUM1 PUF domain R2-RRH): 3.09 log2 enrichment (interaction score)
- binding signal (PUM1 PUF domain R2-LWA): 2.94 log2 enrichment (interaction score)

Sequence: GGCUAGAACUAGUGGAUCCCCCGGCGCCCGGCGGCUCGAGCCCGGGUAAGUGUCAAUAGUCUGCAUGCCGCCGGGCGCCAUGCCUGCAGGUCGACUCUAGAAAACAUG
- binding signal (PUM1 PUF domain R5-KGE): 5.15 log2 enrichment (interaction score)
- binding signal (PUM1 PUF domain R5-RYA): 4.95 log2 enrichment (interaction score)

Sequence: GGCUAGAACUAGUGGAUCCCCCGGCGCCCGGCGGCUCGAGCCCGGGUAAGUCUAAAUAGUCUGCAUGCCGCCGGGCGCCAUGCCUGCAGGUCGACUCUAGAAAACAUG
- binding signal (PUM1 PUF domain R7-KRC): 4.66 log2 enrichment (interaction score)
- binding signal (PUM1 PUF domain R7-RSV): 1.68 log2 enrichment (interaction score)

Sequence: GGCUAGAACUAGUGGAUCCCCCGGCGCCCGGCGGCUCGAGCCCGGGUAAGUGAAAAUAGUCUGCAUGCCGCCGGGCGCCAUGCCUGCAGGUCGACUCUAGAAAACAUG
- binding signal (PUM1 PUF domain R6-IFM): 6.96 log2 enrichment (interaction score)

Sequence: GGCUAGAACUAGUGGAUCCCCCGGCGCCCGGCGGCUCGAGCCCGGGUAAGUUUAAAUAGUCUGCAUGCCGCCGGGCGCCAUGCCUGCAGGUCGACUCUAGAAAACAUG
- binding signal (PUM1 PUF domain R7-RSV): 2.32 log2 enrichment (interaction score)
- binding signal (PUM1 PUF domain R7-LNG): 6.18 log2 enrichment (interaction score)

Sequence: GGCUAGAACUAGUGGAUCCCCCGGCGCCCGGCGGCUCGAGCCCGGGUAAGUGUAAAUUGUCUGCAUGCCGCCGGGCGCCAUGCCUGCAGGUCGACUCUAGAAAACAUG
- binding signal (PUM1 PUF domain R1-RGV): 2.5 log2 enrichment (interaction score)
- binding signal (PUM1 PUF domain R1-HWR): 3.32 log2 enrichment (interaction score)

Sequence: GGCUAGAACUAGUGGAUCCCCCGGCGCCCGGCGGCUCGAGCCCGGGUAAGUGUAAAUCGUCUGCAUGCCGCCGGGCGCCAUGCCUGCAGGUCGACUCUAGAAAACAUG
- binding signal (PUM1 PUF domain R1-RGV): 2.51 log2 enrichment (interaction score)
- binding signal (PUM1 PUF domain R1-HWR): 5.91 log2 enrichment (interaction score)

Sequence: GGCUAGAACUAGUGGAUCCCCCGGCGCCCGGCGGCUCGAGCCCGGGUAAGUGUUAAUAGUCUGCAUGCCGCCGGGCGCCAUGCCUGCAGGUCGACUCUAGAAAACAUG
- binding signal (PUM1 PUF domain R5-GTQ): 2.42 log2 enrichment (interaction score)
- binding signal (PUM1 PUF domain R5-RYA): 4.8 log2 enrichment (interaction score)

Sequence: GGCUAGAACUAGUGGAUCCCCCGGCGCCCGGCGGCUCGAGCCCGGGUAAGCGUAAAUAGUCUGCAUGCCGCCGGGCGCCAUGCCUGCAGGUCGACUCUAGAAAACAUG
- binding signal (PUM1 PUF domain R8-QWC): 2.08 log2 enrichment (interaction score)
- binding signal (PUM1 PUF domain R8-MFR): 5.35 log2 enrichment (interaction score)
